Bioassay records: PubChem BioAssay, National Center for Advancing Translational Sciences (NCATS)
CHX counter: Cycloheximide Counterscreen for Small Molecule Inhibitors of Shiga Toxin. max response, %. cell reporter, cycloheximide protein synthesis inhibition counterscreen. AID 2314, 2010. 300,000 tested, 12% active; in the data active means max response mostly above about 13%, no sharp cut-off; inactive means mostly below about 14%; further: read at 38.3 µM for the half of the compounds with a filed dose; 0% is about no effect
MARV entry inh: qHTS for inhibitors of binding or entry into cells for Marburg Virus. Potency, µM (doses to about 37.8 µM), without a hit: at the highest dose activity change, negative = inhibition, actives largely listed as inhibitors. 300,000 tested, 1.8% active. Marburg virus pseudotyped entry inhibition, cell reporter; calls by dose curve; tested in HEK293 cells; further: potency means the concentration at half of the fitted maximal effect; on the % scale 0 is the no-effect control and ±100 the full control effect
AMA1 RON2 block: qHTS for Inhibitors of AMA1-RON; Towards Development of Antimalarial Drug Lead: Primary Screen; Potency, µM (series often up to 58.2 µM), inactives show top-dose activity change, negative = inhibition, most hits filed as inhibitors; 360,000 tested, 0.2% active; AlphaScreen AMA1-biotinylated RON2 peptide binding; active means well fitted inhibition curve with a large enough effect; inconclusive means small, poorly fitted or top-dose-only effect; inactive means no such curve, though single readings can be large or run the other way;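 further: potency means the concentration at half of the fitted maximal effect; 0% = vehicle wells and -100% = peptide control; nearly all actives have a fitted effect of over 45% in size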
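AMA1 (3D7) with his tag at 25 nM final met compounds first, then biotinylated RON2 peptide at 25 nM; detection used donor plus acceptor beads, 10 µg/mL apiece, read by AlphaScreen after 30 min at room temperature.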
LASV entry inh: qHTS for Inhibitors of binding or entry into cells for Lassa Virus; Lassa virus pseudotype entry inhibition, cell reporter; Potency, µM (titrated, usually from 37.9 µM), for inactives: top-dose activity change, negative = inhibition, most hits filed as inhibitors; 300,000 tested, 1.2% active; AID 540256, 2011; calls by dose curve; tested in HEK293 cells; further: potency means the concentration at half of the fitted maximal effect; on the % scale 0 is the no-effect control and ±100 the full control effect; nearly all actives have a fitted effect of over 50% in size
Shiga toxin inh: A qHTS for Small Molecule Inhibitors of Shiga Toxin; Vero cells, Shiga toxin protein synthesis inhibition reporter; inhibition, % at 38.7 µM; AID 2315, 2010; 290,000 tested, 9.2% active; in the data active means inhibition mostly above about 28%, no sharp cut-off; inactive means mostly below about 43%; further: 0% is about no effect
The depositor's hits bear a star; ? = inconclusive; nt = no result shown; + = active, no number; [ ] = remark or other dose. The full list was thinned out, with hits kept by preference.

SMILES | CHX counter | MARV entry inh | AMA1 RON2 block | LASV entry inh | Shiga toxin inh
Cc1ccc(Cl)cc1NC(=O)Nc1nnc(N2CCCC(C)C2)s1 (stereo not drawn) | nt | ? | nt | 2%[46.1 µM] | nt
Oc1ccc(N=C/C=C/c2cccc(Br)c2)cc1-c1nc2ccccc2s1 | 32* | ? | 21% | ? | 13
COc1ccccc1-c1noc(-c2ccccc2)n1 | 49* | ? | 23% | -28% | 89*
O=C(CCc1nnc2n(Cc3ccc(Cl)cc3)c(=O)c3ccccc3n12)NCCCN1CCOCC1 | -6 | nt | -6% | nt | -6
Cc1cc2oc(C(=O)Nc3nonc3C)c(C)c2cc1C | 57* | nt | 2% | nt | 165*
c1ccc2oc(NC3=NCN(CC4CCCO4)CN3)nc2c1 (stereo not drawn) | 29* | 5% | 28% | ? | 81*
CCN1CCN(CC(=O)Nc2nc3ccc(C)cc3s2)CC1 | 12 | nt | 4% | nt | 15
Clc1ccc(Oc2cnc3ccccc3n2)cc1 | 21* | -6% | 7% | 2% | 33*
COc1ccc(C(=O)Nc2cccc(-c3cnc4ccccc4n3)c2)cc1 | 4 | -4% | 1% | 5% | 21
COc1ccc(C(c2c(NC(=O)c3ccccc3)sc(C)c2C)N2CCN(CCO)CC2)cc1 (stereo not drawn) | 22* | ? | -1% | ? | 56*
Cc1cccc(OCc2nc3ccccc3n2C)c1 | 37* | nt | -20% | nt | 29*
Cn1c(CN2CCOCC2)nc2cc(NC(=O)c3ccc(F)cc3)ccc21 | 17* | -21% | 2% | -5% | 54*
COc1ccc([C@@H](C)NC(=O)CCc2nnc(-c3cc(C)on3)o2)cc1 | 2 | -1%[46.1 µM] | 0% | 26% | -7
Cn1ncc(Br)c1C(=O)Nc1cccc(C(F)(F)F)c1 | 10 | -11%[46.1 µM] | 15% | -18% | -15
CC1CN(C(=O)c2cccc(C(=O)N3CC(C)OC(C)C3)c2)CC(C)O1 (stereo not drawn) | -3 | 25% | 2% | 0% | -13
Fc1ccccc1Nc1nc(N2CCOCC2)nc(N2CCOCC2)n1 | 1 | nt | 3% | nt | 19
Cc1ccccc1C(=O)c1cccn1CC(=O)NCc1ccc(F)cc1 | 20 | -11%[46.1 µM] | -4% | -3%[46.1 µM] | 21
COC(=O)CNC(=O)CCc1nnc(C2(c3ccc(Cl)cc3)CCC2)o1 | 45* | nt | 7% | nt | 39*
COc1ccc(OC)c(C2=NOC(C(=O)N3CCCc4ccccc43)C2)c1 (stereo not drawn) | 56* | 17% | 2% | 4% | 84*
CCN(CC)S(=O)(=O)c1ccc(/C=C/C(=O)OCC(=O)N(C(C)C)C(C)C)cc1 | -2 | -3%[46.1 µM] | 30% | 0% | -13
COc1cc(OC)c(Nc2nc3ccccc3c3nncn23)cc1Cl | nt | 1%[46.1 µM] | nt | ? | nt
CC(=O)c1cccc(OCC(=O)N2CCCc3ccccc32)c1 | 23* | ? | 11% | 11%[46.1 µM] | 32
O=C(CCc1nc2ccccc2s1)Nc1ccccc1 | 11* | -1% | 0% | 0% | 22
CC1(C)CC2CC(C)(CN2S(=O)(=O)c2ccc(C(=O)Nc3cc(S(=O)(=O)N4CCOCC4)ccc3Cl)cc2)C1 (stereo not drawn) | -2 | ? | 15% | ? | 17
Cc1cccc(OCC(=O)N2CCCc3ccccc32)c1 | 5 | -18%[46.1 µM] | -1% | 22%[46.1 µM] | 2
SMILES | CHX counter | MARV entry inh | AMA1 RON2 block | LASV entry inh | Shiga toxin inh
N#Cc1cc(-c2ccccc2)nc(Oc2ccc(Cl)cc2)n1 | -5 | -2% | 13% | -3% | -1
CSc1cccc(NC(=O)CN(C)S(=O)(=O)c2ccccc2)c1 | 18* | 14% | 12% | 4% | 18
CCOC(=O)N1CCC(NC(=O)CSCc2nc(-c3ccc(OCC)cc3)oc2C)CC1 | 10 | nt | 13% | nt | 8
CNc1cc(C)c(C#N)c2nc3ccccc3n12 | -1 | -5% | 4% | 10% | 7
COc1ccc2c(CNCCc3ccccc3OC)c(C(=O)O)n(Cc3ccc(F)cc3Cl)c2c1 | nt | nt | nt | -12%[46.1 µM] | nt
CC(=O)C1=C(S(=O)(=O)c2ccc(C)cc2)CS(=O)(=O)C1 | 20* | -3%[46.1 µM] | -10% | -10%[46.1 µM] | 29
Cc1ccccc1-c1noc(-c2ccc(N3CCCC3)c([N+](=O)[O-])c2)n1 | nt | 5%[46.1 µM] | nt | 11%[46.1 µM] | nt
CC(C)Cn1c(CCNC(=O)c2ccco2)nc2ccccc21 | 31* | nt | 26% | nt | 117
CC1(CCl)N([O-])C2=C(CCCC2)[N+]1=O (stereo not drawn) | 14* | 4%[46.1 µM] | -6% | 1%[46.1 µM] | 23
CN1CCCN(S(=O)(=O)c2ccccc2)c2nc3ccccc3nc21 | nt | -2% | 75% | -22% | nt
C/C(=N\NC(=O)c1nc2ccccn2c1C)c1cccc([N+](=O)[O-])c1 | 12 | 2%[46.1 µM] | 21% | ? | -1
COCCNC(=O)/C(C#N)=C/c1ccccc1Br | 13 | ? | -8% | -15% | 12
COc1ccc(Nc2nc(-c3cccs3)cs2)c(OC)c1 | 46* | 11% | -15% | 27% | 106*
COc1cc(CN2CCCC(C(=O)c3ccc(C(C)(C)C)cc3)C2)cc(OC)c1O (stereo not drawn) | 18* | ? | -9% | ? | 24
C/C(CCc1ccc2c(c1)OCO2)=N\NC(=O)c1ccc(C)cc1C | 39* | -18%[46.1 µM] | 17% | ? | 77*
Cn1c(NCc2cccc(Br)c2)nc2ccccc21 | 13* | ? | 1% | -17% | 26*
COc1cc(C2c3c(-c4cc(C)cc(C)c4O)n[nH]c3C(=O)N2CCCO)cc(OC)c1OC (stereo not drawn) | -3 | 3% | 54% | 8.2µM* | -1
O=c1/c(=C\c2ccc3c(c2)OCO3)sc2n1CCCN=2 | 28* | ? | -17% | 1% | 50*
CCOC(=O)CSCc1cn2cc(Cl)ccc2n1 | 24* | 10% | 5% | -11% | 54
Cn1c(SCC(=O)c2ccccc2)nnc1-c1cccc(N)c1 | 29* | ? | 11% | 2% | 65
COc1ccc(CCNC(=O)CCc2c(C)nc3c(c(C)nn3-c3ccc(C)cc3)c2C)c(OC)c1 | nt | 23%[46.1 µM] | nt | ? | nt
CCCCNC(=O)CSc1nnc(-c2cccc(S(=O)(=O)N3CCOCC3)c2)o1 | nt | nt | -9% | nt | nt
O=C(O)c1cc(NS(=O)(=O)c2ccc3ccccc3c2)ccc1O | -3 | nt | -5% | nt | -5
CN(C(=O)COC(=O)/C=C/c1ccccc1)C1CCS(=O)(=O)C1 (stereo not drawn) | nt | nt | 0% | nt | nt
COc1cccc(/C=C2/CCC(CN(C)C)C2=O)c1 (stereo not drawn) | nt | 11µM* | -18% | 13µM* | nt
COc1cc2ccccc2cc1C(=O)Nc1ccc(O)cc1 | 44* | 9% | -1% | ? | 63*
O=C(CSc1ccc(-c2ccco2)nn1)c1ccc(F)cc1 | 29* | 2% | -26% | 11% | +
O=C(CSc1nc2ccccc2o1)c1cc2ccccc2oc1=O | 25* | ? | 32% | 4% | 89*
Cc1ccc(S(=O)(=O)N2C[C@H]3N(C(=O)OC(C)C)N(C(=O)OC(C)C)C[C@H](OC(=O)NCC4CCCCC4)[C@@]3(O)C2)cc1 | nt | nt | 17% | nt | nt
